# JMJD2A Tudor – qHTS Assay for Inhibitors of JMJD2A-Tudor Domain; Potency, µM (titrated, usually from 114 µM), usual class: inhibitors; AlphaScreen JMJD2A-Tudor / H3K4me3 peptide binding; 4.4% of 390,000 active; also: nearly all actives have a fitted effect of over 50% in size
# BAZ2B inh – qHTS Assay for Inhibitors of BAZ2B; AID 504333, 2011; Potency, µM (series often up to 114 µM), most hits filed as inhibitors; AlphaScreen BAZ2B-H3K14Ac peptide displacement; Bromodomain adjacent to zinc finger domain protein 2B (Homo sapiens), Q9UIF8; 4.4% of 360,000 active; also: nearly all actives have a fitted effect of over 60% in size
#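 Compounds, titrated to a top concentration of 110 uM, were incubated 30 min at room temperature with preformed BAZ2B/acetyl-K14 H3 peptide complex (50 nM each). Proximity signal was measured by AlphaScreen after 20 min with beads.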
# Sfp inh – qHTS Assay for Inhibitors of Bacillus subtilis Sfp phosphopantetheinyl transferase (PPTase) | Potency, µM, usual class: inhibitors | Biochemical Sfp PPTase activity, qHTS | 3.5% of 310,000 active;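 also: the enzyme is Sfp with the accession as filed and its product quenches rhodamine fluorescence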
#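 Step 1, compound plus 15 nM Sfp-PPTase, 15 min, room temperature. Step 2, add rhodamine-CoA (5 uM) and BHQ-2-YbbR (12.5 uM). Step 3, read 525/598 nm fluorescence at 0 and 30 min.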
# L3MBTL1 inh – qHTS Assay for the Inhibitors of L3MBTL1; Lethal(3)malignant brain tumor-like protein 1 (Homo sapiens), Q9Y468; 0.66% of 230,000 active; Potency, µM (highest dose often 57.1 µM), most hits filed as inhibitors; AlphaScreen L3MBTL1–H3K9me1 peptide binding; also: nearly all actives have a fitted effect of over 60% in size
#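 L3MBTL1 50 nM + b-AHA-H3(1-15)K9me1 75 nM, 30 min RT; compound added, 30 min RT; streptavidin donor/Ni-chelate acceptor beads 10 ug/mL each final, 30 min RT dark; AlphaScreen read.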
# G9a block – qHTS Assay for Inhibitors of Histone Lysine Methyltransferase G9a; G9a H3K9 monomethylation, AlphaScreen, 2 h; 8.8% of 350,000 active; Histone-lysine N-methyltransferase EHMT2 (Homo sapiens), Q96KQ7; Potency, µM (titrated, usually from 102 µM), hits mostly inhibitors; also: nearly all actives have a fitted effect of over 75% in size
# Target sequence (Q96KQ7 913-1193 limits assumed): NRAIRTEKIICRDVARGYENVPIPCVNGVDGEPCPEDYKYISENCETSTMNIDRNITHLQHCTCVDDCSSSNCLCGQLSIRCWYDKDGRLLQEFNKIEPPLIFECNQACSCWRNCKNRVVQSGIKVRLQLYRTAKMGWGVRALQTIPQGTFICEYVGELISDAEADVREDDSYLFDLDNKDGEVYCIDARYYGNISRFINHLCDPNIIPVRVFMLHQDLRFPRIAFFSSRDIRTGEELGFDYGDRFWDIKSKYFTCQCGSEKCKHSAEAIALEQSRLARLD
#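 G9a (20 nM) preincubated 15 min RT with compounds, then 500 nM biotinylated H3K9 peptide and 20 uM SAM added; 2 h RT reaction. Monomethyl-H3K9 product detected by AlphaScreen with anti-H3K9me1 antibody, streptavidin donor and anti-rabbit IgG acceptor beads.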
# HP1b chromo inh – HTS for Inhibitors of HP1-beta Chromodomain Interactions with Methylated Histone Tails; Chromobox protein homolog 1 (Homo sapiens), P83916; AlphaScreen HP1-beta / biotin-H3K9me3 peptide binding; Potency, µM (highest dose often 114 µM), usual class: inhibitors; 0.56% of 390,000 active; AID 540317, 2011; also: nearly all actives have a fitted effect of over 70% in size
# Target sequence (P83916 whole entry, looked up): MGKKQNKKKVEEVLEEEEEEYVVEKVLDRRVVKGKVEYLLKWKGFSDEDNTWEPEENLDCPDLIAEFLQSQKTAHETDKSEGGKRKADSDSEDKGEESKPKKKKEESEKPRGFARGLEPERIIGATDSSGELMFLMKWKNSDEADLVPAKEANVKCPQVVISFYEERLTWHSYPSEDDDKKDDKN
#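 Compound inhibition of the preformed complex between 50 nM HP1-beta and 50 nM biotinylated H3K9me3 peptide was read by AlphaScreen. Buffer was PBS pH 7.4 with 0.01% Tween-20. Incubations ran 30 min at room temperature, with 10 ug/mL donor/acceptor beads.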
# Numbers stand for hits; n = inactive; u = inconclusive; x = no result shown; [ ] = another dose, or the depositor's remark. Hits are enriched below; roughly 12% of the tested compounds scored in any of these assays. Calls follow the shape of the dose curve; as a rule, active = well fitted curve in the direction sought with a large enough effect; inconclusive = small, poorly fitted or top-dose-only effect, or another doubt; inactive = no such curve, though single readings can be large; an effect the other way counts as inactive or inconclusive.
SMILES,JMJD2A Tudor,BAZ2B inh,Sfp inh,L3MBTL1 inh,G9a block,HP1b chromo inh
COc1ccc(/C=N/NC(C)(C)C)c(OC)c1,n,u,n,n,12.6µM,n
O=C(COc1ccc(Cl)cc1Cl)OCC(=O)N1CCCc2ccccc21,n,n,n,n,n,n
O=C(Cc1cccs1)NCc1ccccc1,n,n,n,n,n,n
COc1ccc(CC(=O)OCC(=O)NCc2ccco2)cc1OC,n,n,x,n,50µM,n
CN(C)c1ccc(CNC(=O)C2CCN(Cc3cc4ccccc4n3Cc3ccccc3)CC2)cc1,11.2µM,3.55µM,x,x,11.2µM,n
CCOc1ccccc1NC(=S)Nc1ccccc1F,n,n,u,n,n,n
Cc1cccc(C(=O)Nc2ccc(N3CCN(c4ccc(F)cc4)CC3)c(C(=O)O)c2)c1,u,n,x,x,n,n
COc1cc(CN2CCN(C(=O)c3cccc4ccccc34)CC2)cc(OC)c1OC,20µM,56µM,n,n,20µM,u
O=C(/C=C/c1cccc(Cl)c1)Nn1c(-c2cccs2)nc2ccccc2c1=O,n,n,n,n,n,n
Cc1cc(C(=O)Nc2sc3c(c2C#N)CCC(C)C3)no1 (stereo not drawn),n,n,n,n[11.4 µM],n,n
CC(=O)c1ccc(N2CCN(S(=O)(=O)c3ccc4c5c3CC(=O)N5CC(C)S4)CC2)cc1 (stereo not drawn),n,n,n,x,45µM,n
COc1cccc(NC(=O)c2nnn(Cc3ccc(OC)c(Br)c3)c2N)c1,n,n,x,x,n,n
CC(C)(Oc1ccc(Cl)cc1)C(=O)OCc1nc2ccsc2c(=O)[nH]1,n,n,x,n,n,n
O=[N+]([O-])c1cccc(C2Nc3cccc4cccc(c34)N2)c1,50µM,35µM,45µM,n,16µM,u
CC1=CCC(C(=O)O)C(C(=O)NC2CCCCC2)C1 (stereo not drawn),56µM,50µM,n,x,32µM,u
O=C(CNCc1ccccn1)Nc1cc(C(F)(F)F)ccc1N1CCOCC1,44.7µM,44.7µM,n,n,n,n
COc1ccc(C(=O)Nc2nc3nc(C)c(Cl)c(=O)n3[nH]2)cc1,n,n,x,x,n,n
CC1CCCC/C1=N\Nc1ccc(S(N)(=O)=O)cc1[N+](=O)[O-] (stereo not drawn),u,u,n,n,n,u
O=C(Nc1cc2ccc(O)cc2oc1=O)c1ccccc1,n,n,x,x,n,n
Nc1sc2c(c1C(=O)NC1CC1)CCCC2,u,x,x,n,x,u
CC(=O)C1=C(C)Nc2cc(C(F)(F)F)ccc2S1,n,n,56µM,n,22µM,n
CN1CCN(c2nc3c(=O)[nH]c(N)nc3n2C2OC(CO)C(O)C2O)CC1 (stereo not drawn),n,x,x,x,x,n
COc1cccc(C)c1NC(=O)C(OC(=O)CNC(=O)c1ccccc1)c1ccccc1 (stereo not drawn),n,x,x,x,x,x
O=C(Nc1cccc(S(=O)(=O)NC2=NCCCCC2)c1)c1cc(-c2ccncc2)nc2ccccc12,n,x,n,n,n,n
O=C(CN1C(=O)NC2(CCc3ccccc32)C1=O)c1c[nH]c2ccccc12 (stereo not drawn),n,n,x,n,u,n
O=C(Nc1ncccc1O)c1ccc2c(c1)OCO2,17.8µM,u,x,n,u,n
Cc1c(-c2ccccc2)sc(N)c1C(=O)N1CCOCC1,n[11.4 µM],n,44.7µM,n,3.98µM,u
O=C(NCCCn1ccnc1)C(=O)NCC1OCCN1S(=O)(=O)c1ccccc1 (stereo not drawn),u,22µM,n,x,n,n
